# Results as given in PMC4552634, “A New Set of Chemical Starting Points with Plasmodium falciparum Transmission-Blocking Potential for Antimalarial Drug Discovery” (PLoS ONE, 2015).
# The whole screen tested about 13,000 compounds, of which about 3,200 (25%) showed an effect of 50% or more. The list shows a part of the results.
# System: P. falciparum stage V gametocytes
# Set-up: BacTiter-Glo ATP luminescence viability of purified stage V gametocytes in 384-well plates, per cent inhibition versus DMSO
# Settings: 48 h, 5 µM; inhibitor
row,SMILES,% Inhibition
1,Cc1cccc2nc(-c3ccc(-c4cccc(NC(=O)Nc5ccc(Cl)c(Cl)c5)c4)s3)[nH]c12 [TCMDC-133272],-3.418%
2,Cn1cccc1CCNCc1ccc(-c2cccc(-c3nc4ccccc4[nH]3)c2)cc1.O=C(O)C(F)(F)F [TCMDC-132543],2.509%
3,CN(C)CCCN1CCN(C(=O)c2cc3cc(-c4ccccc4)ccc3n2S(=O)(=O)c2ccccc2)CC1 [TCMDC-139103],17.27%
4,CCOc1ccc(Nc2cc(C)nc(Nc3ccc(OCC)cc3)n2)cc1 [TCMDC-125772],-32.28%
5,CC(NC(=O)c1ccc(O)c(-c2ccc(Cl)c(Cl)c2)c1)C(=O)NCCN1CCCC1 (centres unmarked) [TCMDC-140827],-9.232%
6,O=C(Nc1ccc(Cl)cc1)Nc1ccc(-c2csc(-c3nc4ccccc4[nH]3)c2)cc1 [TCMDC-133174],10.18%
7,Cc1noc(-c2cccs2)c1C(=O)NC(C)c1cccc2ccccc12 (centres unmarked) [TCMDC-124788],-15.69%
8,COc1cc(Br)c(NC(=O)Nc2ccc(C(F)(F)F)c(O[C@@H]3CCN(C)C3)c2)cc1OC [TCMDC-135186],-75.17%
9,COc1ccc(-c2ccc(NC(=O)c3cccc(Cl)c3)c(F)c2)cc1CNC(C)C [TCMDC-132766],31.53%
10,Cc1cccc2nc(-c3ccc(-c4ccc(CN5CC(C)OC(C)C5)cc4)cc3)[nH]c12.O=C(O)C(F)(F)F (centres unmarked) [TCMDC-133823],-0.7329%
11,O=C(Nc1ccc(-c2cccc(-c3nc4ccc(F)cc4[nH]3)c2)cc1)Nc1ccsc1 [TCMDC-133218],-7.279%
12,CS(=O)(=O)CCNCc1nc(-c2ccc3c(=O)[nH]cnc3c2)cs1 [TCMDC-138539],107%
13,CN1CCN(c2ccnc3ccc(NC(=O)N(C)c4ccc(Cl)c(Cl)c4)cc23)CC1 [TCMDC-139453],8.724%
14,CCCCCCCN1CCC(CC(=O)Nc2ccnc3ccc(OC)cc23)C(CC)C1 (centres unmarked) [TCMDC-139299],-28.07%
15,COc1ccc(N2CCN(CCCNC(=O)c3ccc(NC(=O)c4cc(Cl)cc(Cl)c4)cc3)CC2)c(OC)c1 [TCMDC-138244],-9.881%
16,CCOc1cc(CC)ccc1C1CCN(CCN2CCC(CNC(=O)c3ccc(-c4ccc(C#N)cc4)cc3)CC2)CC1 [TCMDC-138847],107.7%
17,NC(=NCCc1ccc(Cl)cc1)c1ccc(Cl)c(Cl)c1 [TCMDC-137459],-9.34%
18,CCOc1cc(C(=O)N[C@@H](Cc2ccccc2)[C@H](O)CNCc2cc(OC)cc(OC)c2)cc(N2CCCS2(=O)=O)c1 [TCMDC-134573],6.074%
19,Cc1ccc(N2CCN(C(=O)c3cccc(-c4cncc5nc(-c6ccco6)n(C)c45)c3)CC2)nc1 [TCMDC-134992],-10.32%
20,COc1cc(CCNc2nc(NCc3cccc4ccccc34)nc(N3CCC(N)CC3)n2)ccc1O [TCMDC-133444],-7.002%
21,CC(c1cccc(S(=O)(=O)NCc2cccc(C(F)(F)F)c2)c1)N1CCC(N2CCCCC2)CC1 (stereo not drawn) [TCMDC-133565],5.245%
22,O=C(/C=C/c1ccc(Cl)cc1Cl)NCCCCCN1CCC(c2c[nH]c3ccccc23)CC1 [TCMDC-139696],89.84%
23,C=CCC(C)n1ncc2c3c(N)nc(N)nc3ccc21 (centres unmarked) [TCMDC-137867],-15.57%
24,Cc1ccc(Nc2nccc(NCC(O)c3cccc(F)c3)n2)cc1 (centres unmarked) [TCMDC-136572],-5.913%

row,SMILES,% Inhibition
1,Cc1c2ccncc2c(C)c2c1[nH]c1cc(Cc3ccccc3)c(O)cc12 [TCMDC-132053],89.31%
2,Cc1c[nH]c2ccc(/C=C/C(=O)NC3CCC(CCN4CCc5ccc(C#N)cc5CC4)CC3)cc12 (centres unmarked) [TCMDC-139669],1.674%
3,OC(CNCc1ccccc1OCc1ccccc1)c1cc(C(F)(F)F)cc(C(F)(F)F)c1 (centres unmarked) [TCMDC-140300],-49.16%
4,COc1cc2ccccc2c(OC)c1CNCCCCCCNCc1c(OC)cc2ccccc2c1OC [TCMDC-137843],116.8%
5,COc1c(CNCCCCCCNCc2cc(Cl)c3ccccc3c2OC)cc(Cl)c2ccccc12 [TCMDC-137958],32.17%
6,Nc1c2c(nc3ccc(NC(=O)Cc4ccccc4)cc13)CCCC2 [TCMDC-139055],81.23%
7,FC(F)(F)c1cccc(CNC2CCN(CC3CCCCC3)CC2)c1 [TCMDC-141660],-52.78%
8,CC(C)n1ncc2c(C(=O)N3CCCc4ccccc43)cc(-c3ccccc3)nc21 [TCMDC-125456],70.11%
9,COc1cc(NCCCCCNc2cc(Cl)nc3ccccc23)nc2ccccc12 [TCMDC-139303],-22.5%
10,CCCc1cc(Cc2cnc(N)nc2N)cc(CCC)c1OCCCCCC(=O)OCC [TCMDC-137289],-20.26%
11,O=C(Nc1cc(C(F)(F)F)cc(C(F)(F)F)c1)NC(CCCN1CCC2(CC1)OCc1ccccc12)c1ccc(Cl)c(Cl)c1 (centres unmarked) [TCMDC-141899],-60.02%
12,COc1ccc(NC(=O)Nc2cccc(-c3ccncc3)c2)cc1N1CCN(C)CC1 [TCMDC-139111],12.5%
13,COc1ccc(NC(=O)/C=C/c2ccc(Cl)c(C(F)(F)F)c2)cc1OCCN(C(C)C)C(C)C [TCMDC-139646],-39.1%
14,Cc1cc(N)nc2ccc(-c3ccc(CN)cc3)cc12 [TCMDC-137785],97.26%
15,Cc1ccc(-c2nnc(-c3ccc(C(=O)NC4CCN(Cc5ccc(C#N)cc5)CC4)cc3)o2)cc1Br [TCMDC-136130],-28.74%
16,Cn1c(=O)c2cc(C(=O)NCCCN3CCCCCC3)sc2c2ccccc21 [TCMDC-123889],59.14%
17,Cc1ccc(OCCCCONC(=O)c2ccccc2)cc1 [TCMDC-131756],2.332%
18,Cc1cccc2nc(-c3ccc(-c4cccc(CN5CCCC5CN)c4)s3)[nH]c12.O=C(O)C(F)(F)F (stereo not drawn) [TCMDC-132997],41.54%
19,CC(C)(c1ccccc1)c1ccc(O)c(CN2CCOCC2)c1 [TCMDC-124276],-17.17%
20,Nc1ncc(-c2ccsc2)c2ccc(-c3ccc4cn[nH]c4c3)cc12 [TCMDC-135299],100.9%
21,Cc1ccc(/C=C/C(=O)N2CCC(CCN3CCC(c4c[nH]c5ccccc45)CC3)CC2)cc1C [TCMDC-139762],46.51%
22,COc1ccc(-c2cccc(NC(=O)c3ccc(Cl)cc3)c2)cc1CN1CCCN(C)CC1 [TCMDC-132602],-35%
23,O=C(/C=C/c1ccc(Cl)c(Cl)c1)NCCCCCN1CCC(NC(=O)Nc2ccc(Cl)c(C(F)(F)F)c2)CC1 [TCMDC-135730],1.176%
24,CN(C)CCNc1ncnc2c1[nH]c1ccc(Br)cc12 [TCMDC-124584],3.603%

row,SMILES,% Inhibition
1,CCC[C@@H](C(=O)NCCc1cccc(OC)c1)N1C(=O)c2c(ccc(OC)c2OC)C1C(=O)Nc1c(C)cccc1C (some centres unmarked) [TCMDC-141135],18.96%
2,O=C(NCCCCCN1CCC(c2c[nH]c3ccccc23)CC1)c1ccc(Cl)c(Cl)c1 [TCMDC-139112],-15.31%
3,CCOC(=O)c1ccc(NC(=O)Nc2ccc(-c3cccc(-c4nc5ccccc5[nH]4)c3)cc2)cc1 [TCMDC-133270],-42.41%
4,OC1CCCN(Cc2cccc(-c3ccc(-c4nc5ccc(C(F)(F)F)cc5[nH]4)cc3)c2)C1 (stereo not drawn) [TCMDC-133814],-59.43%
5,COc1cc(Cc2cnc(N)nc2N)cc(OCCCOc2ccccc2)c1OC [TCMDC-137687],38.19%
6,O=C(/C=C/c1ccc(Cl)c(Cl)c1)NCCCCN1CCCN(C(=O)Nc2ccc(F)c(Cl)c2)CC1 [TCMDC-135931],-30.88%
7,COc1cc(C(C)C)nc2ccc(NC(=O)c3ccc(C(=O)Nc4ccc5nc(C(C)C)cc(OC)c5c4)cc3)cc12 [TCMDC-140150],33.52%
8,CCCC(C(=O)OCCN(CC)CC)(c1ccc(Cl)cc1)c1ccc(Cl)cc1 [TCMDC-141994],16.96%
9,Cc1cc(-c2cccc(CNC3CCCC3)c2)ccc1S(=O)(=O)NCCN1CCCC1 [TCMDC-132279],103.9%
10,O=C(N[C@@H](Cc1ccccc1)[C@H](O)CNCCC(F)(F)F)c1cccc(CCC2CC2)c1 [TCMDC-136611],-3.968%
11,CC(C)(C)OC(=O)NCCc1cccc(-c2c[nH]c3ncc(-c4cccc(NS(C)(=O)=O)c4)cc23)c1 [TCMDC-136294],27.56%
12,CN1CCN(CCCN(Cc2csc(-c3ccc(CNCc4ccccc4)cc3)n2)C(=O)c2cc(F)cc(F)c2)CC1 [TCMDC-141812],50.04%
13,COC1CCC(C(=O)Nc2ccc(-c3cccc(-c4nc5ccc(C(F)(F)F)cc5[nH]4)c3)cc2)CC1 (centres unmarked) [TCMDC-136858],-5.175%
14,CS(=O)(=O)NCCCNCc1cccc(-c2csc(-c3nc4ccccc4[nH]3)c2)c1 [TCMDC-133089],-10.78%
15,CCn1c(-c2nonc2N)nc2c(-c3cccc(NC(=O)NC45CC6CC(CC(C6)C4)C5)c3)ncc(OCCCN)c21 [TCMDC-136246],20.74%
16,O=C(NCc1ccccc1)c1ncn(CCCN2CCC(N3CCCC3)CC2)c1-c1ccc(Cl)c(Cl)c1 [TCMDC-135228],91.41%
17,COc1ccc(CNC2CCN(C)CC2)cc1-c1ccc(S(=O)(=O)NC2CCC2)cc1 [TCMDC-132245],84.43%
18,COc1ccc(CNCc2ccc(F)cc2)cc1-c1cccc(S(=O)(=O)NCCN2CCCC2)c1 [TCMDC-132223],101.2%
19,Cc1cccc2[nH]c(-c3ccc(-c4ccc(NC(=O)C5CCN(C)CC5)cc4)cc3)nc12 [TCMDC-132182],81.12%
20,COc1ccc(OC)c(-c2cccc(-c3cccc(NC(=O)c4ccc([N+](=O)[O-])o4)c3)n2)c1 [TCMDC-124799],113.4%
21,Cc1nnsc1C(=O)Nc1cccc(-c2ccc(-c3nc4cccc(C)c4[nH]3)s2)c1 [TCMDC-137091],82.4%
22,CN(C)c1cccc2c1nc(-c1ccco1)n2CCNCc1ccccc1 [TCMDC-133484],72.16%
23,CCCOc1cc(O)c(-c2n[nH]c(C)c2Oc2ccccc2)cc1CC [TCMDC-125714],-75.18%
